Compound activity as filed in PubChem BioAssay.
Shown are actives, neighbours in structure and some others; about 7.3% of the full set was active somewhere.
uPA surface inh – inhibitors of cell surface uPA generation; cell surface uPA generation assay, qHTS; Potency, µM (top dose mostly 38.3 µM), usual class: inhibitors; hit rate 0.31% among 330,000; active = well fitted inhibition curve with a large enough effect; inconclusive = small, poorly fitted or top-dose-only effect; inactive = no such curve, though single readings can be large or run the other way; tested in mouse RAW 264.7 cells; note: nearly all actives have a fitted effect of over 55% in size
SMN2 splice enh – SMN2 splice variant enhancement; HEK293 SMN2-luciferase splicing reporter, luminescence, 30-36 h; Potency, µM (top dose mostly 46.1 µM), actives largely listed as activators; hit rate 2.8% among 210,000; note: nearly all actives have a fitted effect of over 55% in size
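qHTS luciferase splicing reporter: luminescence rises when SMN2 exon 7 is included in transfected HEK293 cells. Compound exposure lasted 30-36 h at 37C, with 4.5 mM final sodium butyrate as control, followed by a ONE-Glo read.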
ELG1 genotox – genotoxicity induction in ELG1-luciferase HEK293T cells; HEK293T ELG1-luciferase reporter, luminescence, 16 h; Potency, µM (highest dose often 46 µM), most hits filed as activators; hit rate 1.3% among 330,000; AID 504466; note: nearly all actives have a fitted effect of over 60% in size
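Screening used a luciferase reporter fused to human ELG1 in HEK293T cells. Luminescence was read on a CCD plate imager after 16 hr exposure and 30 min ONE-Glo incubation.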
FLuc modulator – counter-screen for miR-21 project: firefly luciferase inhibitors or activators; AID 588342; Potency, µM (highest dose often 57.5 µM), hits mostly inhibitors; purified FLuc, Km substrates, luminescence inhibition; hit rate 6.9% among 360,000; note: nearly all actives have a fitted effect of over 55% in size
Target sequence (P08659 whole entry, looked up): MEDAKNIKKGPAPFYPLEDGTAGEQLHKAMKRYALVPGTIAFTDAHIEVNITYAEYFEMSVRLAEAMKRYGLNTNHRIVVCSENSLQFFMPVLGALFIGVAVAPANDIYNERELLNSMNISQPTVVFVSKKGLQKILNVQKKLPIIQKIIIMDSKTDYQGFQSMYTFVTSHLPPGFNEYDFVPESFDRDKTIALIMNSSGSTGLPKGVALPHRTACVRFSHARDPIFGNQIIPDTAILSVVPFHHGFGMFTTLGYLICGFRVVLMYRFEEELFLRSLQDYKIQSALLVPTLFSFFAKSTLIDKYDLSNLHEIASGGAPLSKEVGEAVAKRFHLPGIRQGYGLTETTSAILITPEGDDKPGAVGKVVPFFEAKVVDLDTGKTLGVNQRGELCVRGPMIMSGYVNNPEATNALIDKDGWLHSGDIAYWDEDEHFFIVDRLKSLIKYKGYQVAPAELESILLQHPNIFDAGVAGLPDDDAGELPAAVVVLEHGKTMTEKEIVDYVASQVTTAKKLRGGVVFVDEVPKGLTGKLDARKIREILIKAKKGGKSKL
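Purified P. pyralis luciferase, 10 nM final, with Km-level 10 uM D-luciferin and 10 uM ATP in 50 mM Tris acetate pH 7.5, 10 mM Mg acetate, 0.01% Tween-20, 0.05% BSA; 6-point qHTS titration about 60 µM downward; luminescence read.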
Rab9 promoter act – activates the Rab9 promoter; Potency, µM (titrated, usually from 9.22 µM), most hits filed as activators; hit rate 2.8% among 320,000; AID 485297; Huh7 Rab9 promoter-luciferase reporter, luminescence, 24 h; note: nearly all actives have a fitted effect of over 60% in size
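Luciferase signal after 10 min detection reagent at ambient indicates Rab9 promoter upregulation; stably transfected Huh7 cells were treated 24 h with compound in DMSO at 37 °C, 5% CO2.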
NPC1 prom act – NPC1 promoter activation. Huh7 NPC1 promoter luciferase reporter, 24 h. Potency, µM (doses to about 9.22 µM), usual class: activators. hit rate 2.4% among 320,000; note: nearly all actives have a fitted effect of over 60% in size
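Readout is luciferase luminescence, reflecting NPC1 promoter activation in stably transfected Huh7 cells after 24 h compound exposure at 37 °C in reduced-serum medium with 10% FBS.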
Numbers stand for hits; . = inactive; ? = inconclusive; / = no result given. Unless noted, calls come from the whole dose curve; as a rule, active = well fitted curve in the direction sought with a large enough effect; inconclusive = small, poorly fitted or top-dose-only effect, or another doubt; inactive = no such curve, though single readings can be large; an effect the other way counts as inactive or inconclusive.

SMILES	uPA surface inh	SMN2 splice enh	ELG1 genotox	FLuc modulator	Rab9 promoter act	NPC1 prom act
O=C(CSc1nnc(-c2cccc(Cl)c2)o1)Nc1ccc2c(c1)OCCO2	.	11µM	21µM	.	2.8µM	3.5µM
C=C(CC)C(=O)c1ccc(OCC(=O)O)c(Cl)c1Cl	4.47µM	.	?	?	.	.
COc1cc(/C=N/Nc2cccc(C)c2)cc(Br)c1O	.	.	.	?	.	.
CCOC(=O)CC(=O)Nc1nc2ccccc2s1	.	.	?	.	.	.
CC1=C(C(N)=O)C(c2cccc(F)c2)n2nc(SCc3ccccc3)nc2N1 (centres undefined)	/	/	/	.	/	/
COc1ccccc1NC1=C(NC(C)=O)C(=O)c2ccccc2C1=O	13µM	.	.	?	.	.
Clc1ccc(CSc2nnc(-c3ccncc3)s2)cc1	.	/	.	.	.	.
Cc1[nH]n(-c2ccccc2)c(=O)c1N=Nc1cccc([N+](=O)[O-])c1	.	/	.	13µM	.	.
O=C(NC1CCCCC1)[C@H](O)[C@@H](O)C(=O)NC1CCCCC1	.	.	.	.	.	.
COc1ccc(-c2nc3ccccc3n2OCC(=O)O)cc1	.	/	?	3.01µM	.	.
N/C(=N\OC(=O)Cc1cccs1)c1ccc(Br)cc1	.	.	?	19µM	.	.
Cc1cn([C@H](C(=O)NCCCCCCCCCCC(=O)N2CCN(C(=O)OC(C)(C)C)CC2)[C@@H](C)O)nn1	.	/	.	.	.	.
Cc1nc2cc(-c3ccccc3)[nH]n2c(=O)c1C	.	/	21µM	13µM	?	.
COc1ccccc1C(=O)NNC(=O)c1cccc(Br)c1	.	/	?	12µM	?	2.8µM
CCOc1ccc(CC(=O)Nc2nccs2)cc1OCC	.	/	.	.	.	.
NC(=S)Nc1nccc(-c2cccs2)n1	.	.	.	?	.	.
O=C(CSc1nc2ncc(Cl)cc2[nH]1)N1CCOCC1	.	/	.	/	/	/
O=C(Nc1ccc(Cl)c(C(F)(F)F)c1)c1ccncc1	.	/	.	.	.	.
CCCCOc1ccc(C(=O)Nc2onc3c2CCCC3)cc1	/	22.4µM	/	1.69µM	/	/
CC(C)(C)c1ccc(OC(=O)c2ccc3snnc3c2)cc1	.	.	.	?	.	.
O=C(NCCc1ccc(Cl)cc1)c1cccn1-c1nnc(N2CCCC2)s1	/	/	/	.	/	/
COc1ccc(C2=NN(CN3C(=O)C(=O)c4ccccc43)C(c3ccc(OC)cc3)C2)cc1 (centres undefined)	.	10µM	?	?	3.55µM	?
COc1ccc(-c2nc(-c3ccccc3)c(NCc3ccccc3)o2)cc1	/	.	/	/	/	/
COC(=O)CC(NC(=O)c1ccc(C)cc1)c1ccccc1 (centres undefined)	.	.	.	3.79µM	.	.
O=C(COC(=O)COc1ccc(Cl)cc1Br)NC1CC1	.	/	.	/	/	/
SMILES	uPA surface inh	SMN2 splice enh	ELG1 genotox	FLuc modulator	Rab9 promoter act	NPC1 prom act
CC(C)=CC[C@@H](O)C1=CC(=O)c2c(O)ccc(O)c2C1=O	/	.	/	/	/	/
CCCCNC(=O)Nc1nc2ccc(CC)cc2s1	.	?	?	6.75µM	?	?
CCCCCCOC(=O)c1ccc(OC(=O)c2cccnc2)cc1	.	.	18.4µM	?	.	.
CCc1ccc(NC(=O)C(=O)NCc2ccccn2)cc1	.	/	?	19µM	3.5µM	?
COc1cccc2c1nc(C)c1cc(C)oc12	.	?	?	21µM	.	.
O=C(OCc1ccc(Cl)c(Cl)c1)c1ccc[nH]1	.	/	?	24µM	?	?
O=[N+]([O-])c1ccc(N/N=C/c2cccc(O)c2)cc1	.	/	?	24µM	.	.
O=c1c(-c2cccc(F)c2)nc2cncnc2n1C1CC1	/	.	/	/	/	/
CC(C)(C)c1ccc(OCC(=O)N2CCN(c3ccccn3)CC2)cc1	.	/	.	12µM	.	.
O=C(c1ccccc1)c1cc(-c2ccccc2)on1	.	?	2.1µM	0.21µM	0.63µM	0.56µM
Cc1ccc(NC(=S)N2CCSC2c2cccs2)cc1 (centres undefined)	.	.	.	15.1µM	.	.
COc1ccc(-c2nnn(CC(=O)N(Cc3ccco3)C(C(=O)NCC3CCCO3)c3ccco3)n2)cc1 (centres undefined)	.	.	.	.	.	.
CC(=O)Oc1ccc(-c2nc(-c3cccnc3)no2)cc1	.	?	5.8µM	6µM	?	3.5µM
C=CCOC(=O)N[C@H](c1cccc(C(F)(F)F)c1)C(C(C)=O)C(C)=O	/	.	/	/	/	/
COc1ccc(-c2nnc(SCC#N)o2)cc1	.	.	?	.	.	.
COc1ccc(CN2CCC(=O)N([C@H](CO)CC(C)C)CC2)cc1	.	/	.	.	.	.
CCOc1ccc(NC(=O)N2CC3CCCN3c3ccccc32)cc1 (centres undefined)	/	/	/	.	/	/
O=C/C(=C\Nc1ccccn1)c1nc2ccccc2o1	/	.	.	13µM	.	.
Cc1c(C(=O)NCCc2ccccc2)cccc1-n1cnc2cccnc21	/	/	/	.	/	/
COc1ccc(C2c3[nH]c4ccccc4c3CCN2C(=O)Cc2nonc2C)c(F)c1 (centres undefined)	.	/	.	4.8µM	?	.
COc1ccc(C)cc1-n1nnnc1SCc1nc2ccccc2s1	.	.	.	11µM	?	?
O=C1CCCC/C1=C\Nc1ccc(Cl)cn1	.	?	?	17µM	?	?
COc1cc(/C=N\NC(C)=O)ccc1OC/C=C/c1ccccc1	.	/	.	.	.	.
Cc1c(C(=O)Nc2cccc(S(=O)(=O)N3CCOCC3)c2)oc2ccc(Br)cc12	.	/	.	/	/	/
Cc1c(C(=O)Nc2cccc(C(F)(F)F)c2)oc2ccc(S(=O)(=O)N(C)C3CCCCC3)cc12	/	/	/	.	/	/
SMILES	uPA surface inh	SMN2 splice enh	ELG1 genotox	FLuc modulator	Rab9 promoter act	NPC1 prom act
Cc1ccc(C2NC(=O)c3c(sc4c3CCN(C)C4)N2)s1 (centres undefined)	.	.	.	12µM	?	?
C/C(NC(=O)c1ccccc1F)=C1\C(=O)C[C@@H]2[C@H]1C2(C)C	.	/	?	15.1µM	?	?
COc1ccc(-c2noc(CN(C)C(=O)c3ccc4c(c3)OCO4)n2)cc1	.	/	.	.	.	.
O=C(Cn1cc(S(=O)(=O)c2ccc(F)cc2)c(=O)c2cc3c(cc21)OCO3)Nc1ccccc1	/	.	/	.	/	/
COc1ccccc1C(=O)N1CCc2ccccc21	/	.	.	.	.	.
O=C(O)COc1ccccc1/C=N/NC(=O)c1cc(-c2ccc(Cl)cc2)nc2ccccc12	.	/	.	0.95µM	.	.
O=C(Nc1ccc(F)cc1)Nc1csc2ccccc12	.	/	.	24µM	.	.
Cc1oc(C(C)(C)C)cc1C(=O)Nc1cccc(/C=C\C(=O)O)c1	.	.	.	8.5µM	.	.
Cc1ccc(C2CCN(C(=O)Nc3ccc(C)c(C)c3)C2)cc1 (centres undefined)	/	/	/	12µM	/	/
CN(C)S(=O)(=O)c1ccc(C(=O)Nc2nc(-c3ccccc3)c(C(=O)c3ccccc3)s2)cc1	.	.	.	.	.	.
